# Source: the supplement of paper PMC7695840
# Where a name gives a salt, the structure may show the parent alone.
# What was measured:
# [1] = test system: Staphylococcus aureus MW2 delta-mecA (mecA-); assay: normalized GFP fluorescence (growth of mecA- strain) (fraction of control range); higher = more growth of mecA- strain; details: compound concentration: 150 uM; cefoxitin: subinhibitory; fluorescent label: GFP
# Method in brief: (§1)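 A 1:1 mix of pre-induced S. aureus MW2 cells, DsRed-labeled with the gene and GFP-labeled without it, was grown in LB with a daily-set subinhibitory antibiotic dose on 150 μM compound (1.5% DMSO) in 1536-well plates, single replicate. Growth lasted 20 h at 37 °C, 90% humidity, without shaking, and DsRed (540/590) and GFP (485/520) were then read. Channels were scaled per plate to single-strain control medians, and plates with high untreated ratios and rows with DsRed/GFP >10 were removed.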
# [2] = test system: Staphylococcus aureus MW2 (mecA+); assay: normalized DsRed fluorescence (growth of mecA+ strain) (fraction of control range); higher = more growth of mecA+ strain; details: compound concentration: 150 uM; cefoxitin: subinhibitory; fluorescent label: DsRed
# Method in brief: as §1
SMILES,normalized GFP fluorescence [1],normalized DsRed fluorescence [2]
Nc1c2c(nc3ccccc13)CCCC2,0.414,0.996
CCN(CC)C(=O)N1CCN(C)CC1,0.599,0.455
N[C@H]1C(O)O[C@H](CO)[C@@H](O)[C@@H]1O (some centres not stated),0.468,0.564
NC(=O)c1ncn([C@@H]2O[C@H](CO)[C@@H](O)[C@H]2O)c1N [Acadesine],0.499,0.776
CN(C)CCOC(=O)C(c1ccccc1)C1(O)CCCC1 (configuration not stated),0.34,0.757
CCN(CC)CC(=O)Nc1c(C)cccc1C,0.574,0.76
Cc1ccc(C(=O)Nc2ccc(S(=O)(=O)O)c3cc(S(=O)(=O)O)cc(S(=O)(=O)O)c23)cc1NC(=O)c1cccc(NC(=O)Nc2cccc(C(=O)Nc3cc(C(=O)Nc4ccc(S(=O)(=O)O)c5cc(S(=O)(=O)O)cc(S(=O)(=O)O)c45)ccc3C)c2)c1,0.319,0.63
Cc1cc(=O)[nH]c(=S)[nH]1,0.707,0.716
CCC(NC(C)C)C(O)c1ccc(O)c(O)c1 (configuration not stated),0.38,0.581
CN(C)CC/C=C1/c2ccccc2Sc2ccc(Cl)cc21,0.0199,1.12
C=C(c1ccc(C(=O)O)cc1)c1cc2c(cc1C)C(C)(C)CCC2(C)C [Bexarotene],0.666,0.742
CCCCNC(=O)NS(=O)(=O)c1ccc(C)cc1,0.18,0.588
C#C[C@]1(O)CC[C@H]2[C@@H]3CCC4=CC(=O)CC[C@@H]4[C@H]3CC[C@@]21C [Norethindrone (Norethisterone)],0.268,0.621
CC(=O)c1ccc(S(=O)(=O)NC(=O)NC2CCCCC2)cc1,0.35,0.729
COC(=O)[C@H]1[C@H]2C[C@@H]3c4[nH]c5cc(OC)ccc5c4CCN3C[C@H]2C[C@@H](OC(=O)c2cc(OC)c(OC)c(OC)c2)[C@@H]1OC,0.0258,1.04
CCCNC(C)C(=O)Nc1c(C)csc1C(=O)OC (configuration not stated) [Articaine HCl],0.567,0.672
CN(C)CCOC(c1ccc(Cl)cc1)c1ccccn1 (configuration not stated),0.55,0.618
CC(=O)c1ccc2c(c1)N(CCCN1CCN(CCO)CC1)c1ccccc1S2,0.252,1.08
Cc1onc(-c2ccccc2)c1-c1ccc(S(N)(=O)=O)cc1 [Valdecoxib],0.291,0.573
Oc1cccc(O)c1,0.565,0.516
CCN(CC)CCNC(=O)c1cc(S(C)(=O)=O)ccc1OC,0.437,0.945

SMILES,normalized GFP fluorescence [1],normalized DsRed fluorescence [2]
CC(C)Cc1ccc([C@H](C)C(=O)O)cc1,0.21,0.388
Cc1ccc(NC(=O)c2ccc(CN3CCN(C)CC3)cc2)cc1Nc1nc(-c2cccnc2)cs1 [Masitinib (AB1010)],0.0914,0.633
NC[C@H](O)c1ccc(O)c(O)c1,0.502,1.06
CC(=O)CC(c1ccc([N+](=O)[O-])cc1)c1c(O)c2ccccc2oc1=O (configuration not stated),0.279,0.29
CC(N/C(=N\C#N)Nc1ccncc1)C(C)(C)C (configuration not stated),0.124,1.44
CC[C@@]1(O)C(=O)OCc2c1cc1n(c2=O)Cc2cc3c(CN(C)C)c(O)ccc3nc2-1,0.791,0.763
CC(C(=O)O)c1ccc(N2Cc3ccccc3C2=O)cc1 (configuration not stated),0.227,0.501
COCCCN1CCC(NC(=O)c2cc(Cl)c(N)c3c2OCC3)CC1 [Prucalopride],0.256,0.927
C[C@@H]1O[C@@H](OC[C@H]2O[C@@H](Oc3c(-c4ccc(OCCO)c(OCCO)c4)oc4cc(OCCO)cc(O)c4c3=O)[C@H](O)[C@@H](O)[C@@H]2O)[C@H](O)[C@H](O)[C@H]1O [Troxerutin],0.934,0.471
c1ccc([C@H]2CN3CCSC3=N2)cc1,0.522,0.535
CC(C)(C(=O)O)c1ccc(C(O)CCCN2CCC(C(O)(c3ccccc3)c3ccccc3)CC2)cc1 (configuration not stated),0.393,1.03
COc1cc(C)c(/C=C/C(C)=C/C=C/C(C)=C/C(=O)O)c(C)c1C [Acitretin],0.0102,0.289
CN(C)C(=N)NC(=N)N,0.544,0.887
CC#C[C@]1(O)CC[C@H]2[C@@H]3CCC4=CC(=O)CCC4=C3[C@@H](c3ccc(N(C)C)cc3)C[C@@]21C,0.622,0.695
COc1ccc2c(c1)c(CC(=O)O)c(C)n2C(=O)c1ccc(Cl)cc1,-0.013,0.261
C1N2CN3CN1CN(C2)C3,0.209,0.452
Cc1ccc(S(=O)(=O)NC(=O)NN2CCCCCC2)cc1,0.372,0.655
Cc1cccc(C)c1NC(=O)C1CCCCN1C (configuration not stated),0.677,0.7
Cc1cc(C(C)(C)C)cc(C)c1CC1=NCCN1,0.345,0.52
COC(=O)C1=C(C)NC(C)=C(C(=O)OC)C1c1ccccc1[N+](=O)[O-],0.0465,0.832
Oc1ccc(C2CNCCc3c2cc(O)c(O)c3Cl)cc1 (configuration not stated),0.582,0.979

SMILES,normalized GFP fluorescence [1],normalized DsRed fluorescence [2]
CCOC(=O)C1=C(COCCN)NC(C)=C(C(=O)OC)C1c1ccccc1Cl (configuration not stated),-0.0144,1.06
CC(=O)N(O)CCCCCNC(=O)CCC(=O)N(O)CCCCCNC(=O)CCC(=O)N(O)CCCCCN,0.272,1.26
Cc1cc(C(C)(C)C)c(O)c(C)c1CC1=NCCN1 [Oxymetazoline hydrochloride],0.135,1.28
CCOC(=O)C1=C[C@]2(CC)CCCN3CCc4c(n1c1ccccc41)[C@@H]32,0.593,0.554
CCCSc1ccc2[nH]c(NC(=O)OC)nc2c1,0.251,0.742
CC(C)C(=O)Oc1ccc(CO)cc1[C@H](CCN(C(C)C)C(C)C)c1ccccc1 [Fesoterodine fumarate (Toviaz)],0.00662,1.38
O=C(c1ccc(OCCN2CCCCC2)cc1)c1c(-c2ccc(O)cc2)sc2cc(O)ccc12,-0.00866,0.747
CC(CN1c2ccccc2Sc2ccccc21)N(C)C (configuration not stated),-0.00976,0.917
NCCCC[C@H](N[C@@H](CCc1ccccc1)C(=O)O)C(=O)N1CCC[C@H]1C(=O)O,0.972,0.642
NC(=O)OCC(COC(N)=O)c1ccccc1 [Felbamate],0.382,0.864
COc1nc(N)nc2c1ncn2[C@@H]1O[C@H](CO)[C@@H](O)[C@@H]1O [Nelarabine (Arranon)],0.298,0.855
CC(=O)OCC(=O)[C@@]1(O)CC[C@H]2[C@@H]3CCC4=CC(=O)CC[C@]4(C)[C@H]3C(=O)C[C@@]21C,0.843,0.634
Cc1cc2c(s1)Nc1ccccc1N=C2N1CCN(C)CC1,0.695,0.803
Cc1cccc(C)c1NC(=O)C(C)N (configuration not stated),0.842,0.486
OCCOCCN1CCN(C2=Nc3ccccc3Sc3ccccc32)CC1 [Quetiapine fumarate (Seroquel)],0.0887,1.15
Nc1nc(N)c2nc(-c3ccccc3)c(N)nc2n1,0.0839,1.75
CC[C@]12C=CCN3CC[C@@]4(c5cc([C@@]6(C(=O)OC)C[C@@H]7C[C@@H](C(C)(F)F)CN(Cc8c6[nH]c6ccccc86)C7)c(OC)cc5N(C)[C@H]4[C@@](O)(C(=O)OC)[C@@H]1OC(C)=O)[C@@H]32 [Vinflunine Tartrate],0.315,0.556
CCCCCCCCCCCCCCCCCCCCCCO,0.3,0.765
OC(CCN1CCCC1)(c1ccccc1)C1CCCCC1 (configuration not stated),0.159,1.7
Oc1ccc(O)cc1,0.379,0.882
Cc1cc(NS(=O)(=O)c2ccc(N)cc2)no1,0.0197,0.744

SMILES,normalized GFP fluorescence [1],normalized DsRed fluorescence [2]
Cn1cnc([N+](=O)[O-])c1Sc1ncnc2[nH]cnc12,0.269,1.03
CC(C)OC(=O)OCOP(=O)(CO[C@H](C)Cn1cnc2c(N)ncnc21)OCOC(=O)OC(C)C [Tenofovir Disoproxil Fumarate],0.238,0.514
O=C(CCCN1CC=C(n2c(=O)[nH]c3ccccc32)CC1)c1ccc(F)cc1,0.664,0.702
Cc1cn(-c2cc(NC(=O)c3ccc(C)c(Nc4nccc(-c5cccnc5)n4)c3)cc(C(F)(F)F)c2)cn1 [Nilotinib (AMN-107)],0.547,0.566
"C[C@H]1[C@H](NC(=O)/C(=N\OC(C)(C)C(=O)O)c2csc(N)n2)C(=O)N1S(=O)(=O)O [Aztreonam (Azactam, Cayston)]",0.136,1.17
CC(=O)NCCCS(=O)(=O)O,0.628,0.742
CC(=O)N(CC(O)CO)c1c(I)c(C(=O)NCCO)c(I)c(C(=O)NCC(O)CO)c1I (configuration not stated),0.914,0.86
CN1CC2c3ccccc3Oc3ccc(Cl)cc3C2C1 (configuration not stated) [Asenapine],0.129,1.64
CN(C)CCc1c[nH]c2ccc(C[C@H]3COC(=O)N3)cc12,0.31,0.962
CN(C)CC/C=C1/c2ccccc2COc2ccc(CC(=O)O)cc21 [Olopatadine hydrochloride (Opatanol)],0.475,0.587
C[C@@H]1C[C@H]2[C@@H]3C[C@H](F)C4=CC(=O)C=C[C@]4(C)[C@@]3(F)[C@@H](O)C[C@]2(C)[C@@]1(O)C(=O)CO,0.766,0.847
C[N+](C)(C)CCO.[Cl-],0.657,0.615
Nc1ccn(C[C@@H](CO)OCP(=O)(O)O)c(=O)n1 [Cidofovir (Vistide)],0.408,0.568
CC[N+](CC)(CC)CCOc1cccc(OCC[N+](CC)(CC)CC)c1OCC[N+](CC)(CC)CC,0.163,0.336
CN1C(C(=O)Nc2ccccn2)=C(O)c2ccccc2S1(=O)=O [Piroxicam (Feldene)],0.0173,0.661
CCCCCCCN(CC)CCCC(O)c1ccc(NS(C)(=O)=O)cc1 (configuration not stated) [Ibutilide fumarate],0.723,0.737
Fc1ccc([C@@H]2CCNC[C@H]2COc2ccc3c(c2)OCO3)cc1,-0.0171,1.15
C=CC(=O)N1CCC[C@@H](n2nc(-c3ccc(Oc4ccccc4)cc3)c3c(N)ncnc32)C1,0.0101,1.1
